# Compound activity deposited in PubChem BioAssay by National Center for Advancing Translational Sciences (NCATS).
# This excerpt belongs to a sample that is enriched for hits.
# Pf Dd2 inh: blocks in vitro growth of P. falciparum Dd2 | actives 4.3% (n = 120,000) | Potency, µM (highest dose often 28.9 µM), for inactives: at the highest dose activity, negative = inhibition, actives largely listed as inhibitors | P. falciparum Dd2 growth, SYBR Green, 72 h; active = well fitted inhibition curve with a large enough effect;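 note: plate controls were DMSO vehicle for no effect and reference drug for full effect; nearly all actives have a fitted effect of over 65% in size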
#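 Readout: SYBR Green fluorescence, 485 nm excitation, 535 nm emission, after ~16 h lysis at 37C. Before that, Dd2-infected red cells (2.5% hematocrit) grew 72 h with compound, 29 uM top final concentration.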
# Numbers without * were called inactive; i = inactive; [ ] = another dose, or the depositor's remark. Potency is the fitted concentration of half-maximal effect.
SMILES,Pf Dd2 inh
O=C(O)C[C@@H]1CCN(C(=O)c2ccc(F)cc2)C[C@@H]1CCN1CCOCC1,1%[44.1 µM]
O=C1NCc2ccccc2CC12CCN(Cc1ccsc1)C2 (stereo not given),-1%
O=C(Nc1ccccc1)N[C@H]1C[C@H]2C(=O)NC[C@@H](CCC(=O)N3CCc4ccccc43)N2C1,-10%
O=C(C1CC(=O)N(c2n[nH]c3cccc(F)c23)C1)N1CCN(c2ccccc2)CC1 (stereo not given),-6%
COc1ccccc1-c1cc([C@H]2CN3CC[C@H]2C[C@@H]3COC(=O)Nc2ccc(C(C)C)cc2)nc(C)n1,13µM*
Cc1cccc(C)c1NC(=O)CSc1ncc2c(n1)-c1ccc(Cl)cc1N(Cc1ccccc1)S2(=O)=O,11µM*
COc1ccc2c(CNCc3ccc(Cl)cc3)c(C(=O)O)n(Cc3ccccc3C)c2c1,11µM*
CSCC(=O)N1C[C@@H]2C[C@H](C1)c1c(-c3ccc(SC)cc3)ccc(=O)n1C2,-7%[44.1 µM]
CCNC(=O)N(C1CC1)C1CCOC2(CCN(C(=O)c3nccc4ccccc34)CC2)C1 (stereo not given),0%
COc1ccc(-c2cc(C[C@H]3CNCC[C@H]3CC(=O)NCc3cccs3)no2)cc1,-7%[44.1 µM]
COc1cccc(CC(=O)N2CCC3(CC2)CN(c2ncccn2)CC3CO)c1 (stereo not given),-18%
CCOc1ccccc1CN1CCC2(CCN(C(=O)c3ccc(C)cc3)CC2)Oc2ccccc21,-3%
C=C[C@H]1CN2CC[C@H]1C[C@@H]2CNS(C)(=O)=O,-13%[44.1 µM]
Cc1cc(C[C@@H]2COC[C@@H]2NC(=O)Cc2c(C)[nH]c3ccccc23)on1,2%
O=C(C1CCN(c2nc(-c3ccccc3)nc3c2CCC3)CC1)N1CCCNCC1,8.9µM*
CN1CCC(C(=O)N2Cc3ccccc3CC3(CCN(Cc4cccnc4)C3)C2)CC1 (stereo not given),-24%
N#Cc1cccc(NC(=O)N[C@H]2[C@H](O)[C@@H](N3CCCCC3)[C@@H]3OC[C@H]2O3)c1,i
CC(=O)Nc1ccc(CN2CCC3(CC2)CC(=O)c2ccccc2O3)cc1,i
CCOc1ccc(CNCc2c(C(=O)O)n(Cc3ccc(C)cc3)c3cc(C)ccc23)cc1,-2%
CCO[C@H]1CN(C(=O)Cn2ncc3ccccc3c2=O)C[C@@H]1O,-10%
CN(CCC(O)c1ccccc1)c1nccc(-c2cccnc2)n1 (stereo not given),10µM*
Cc1ccccc1Nc1c(-c2cccnc2)nc2cccc(C)n12,-24%
Cc1nc(N2CCCC2)c2c(C(=O)N3CCN(c4cc(Cl)ccc4C)CC3)c(C)oc2n1,13µM*
C[S+](=O)([O-])N1CCC(c2nnc3n2CCNC3)CC1,-4%
CC(=O)c1ccc(NC(=O)Cn2c(-n3nc(C)cc3C)nc(C)cc2=O)cc1,i
SMILES,Pf Dd2 inh
Fc1ccc(-c2ccc3ncc(Nc4ccccn4)n3n2)cc1,5.6µM*
CC(=O)Nc1ccc(CN2CCCC3(Cc4ccccc4CNC3=O)C2)cc1 (stereo not given),-16%
CCn1cc(C(=O)N2C[C@H](c3cccc(OC)c3)[C@@H]3[C@H]2C2CCN3CC2)cn1,-12%
O=c1[nH]nc2n1CCN(S(=O)(=O)c1ccc(Cl)s1)CC2,-8%
O=C(N[C@@H]1CN(C(=O)COc2ccc(F)cc2)CC[C@@H]1CO)C1CC1,16%
O=C(NC[C@H]1OC[C@@H](NCc2ncc[nH]2)[C@@H]1O)Nc1ccccc1,29%[44.1 µM]
COc1cc2c(cc1OCc1ccc(Cl)cc1)N(Cc1ccccc1)CC21CCN(C(C)=O)CC1,i
CCOC(=O)c1ccccc1NC(=O)c1cnn(-c2ccc(OC)cc2)c1C1CCN(C(=O)OC(C)(C)C)CC1,59%
Cc1cc(C)c(/C=C/c2onc(C)c2S(=O)(=O)N2CCC(C(=O)NCc3ccco3)CC2)c(C)c1,11µM*
COc1cccc(NC(=O)N[C@H]2CCN(C(=O)c3cnccn3)[C@@H]2C(=O)N[C@H](Cc2ccccc2)C(N)=O)c1,5%
Cc1cc(N2CCCCC2)nc2ccc(NC(=O)/C=C/c3ccccc3OC(C)C)cc12,2.8µM*
CN1C(=O)c2cccn2CC1C(=O)N1CCOCC1 (stereo not given),-3%
CCOc1ccccc1CNCc1c(C(=O)O)n(Cc2ccccc2)c2cc(OC)ccc12,-17%
COc1cc(OC)c(NC(c2nnc(-c3ccccc3)o2)c2ccc(F)cc2Cl)cc1Cl (stereo not given),6.3µM*
CC(C)Oc1ccc(CNC(=O)c2ccc3c(c2)nc2n3CCCCC2)cc1,-15%
COCC1CN(C(=O)c2ccc(OC)cc2OC)CC12CCOCC2 (stereo not given),15%
COCCN1CCC2(CCC1=O)CCN(S(=O)(=O)c1cc(C)ccc1C)CC2,7%
CCCCCNC(=O)CC(c1cccc(OC)c1OC)c1c[nH]c2c(CC)cccc12 (stereo not given),-21%
CN1CCC(C(=O)N2Cc3ccccc3CC3(CCN(C)C3)C2)CC1 (stereo not given),14%
COC(=O)c1ccc(NC(=O)N2CCCC(Cc3nncn3CC3CC3)C2)cc1 (stereo not given),i
O=C(NCCN1CCCC1)c1cc2cn(C3CC3)cc2s1,-24%
COC(=O)[C@@H]1Cc2ncn(Cc3ccc(Cl)cc3)c2CN1Cc1cccnc1,-15%[44.1 µM]
CC[C@H]1CN2CC[C@H]1C[C@@H]2CNC(=O)c1ccc(F)c(Cl)c1,i
COCc1cc(C[C@@H]2C[C@H](NC3CCC3)C2(C)C)no1,i
Cc1ccc(C2=Nc3ccccc3N(CC(=O)NCc3ccc(Cl)cc3)C(=O)C2)cc1C,-14%
SMILES,Pf Dd2 inh
CCOC(=O)c1c(C)sc(-c2c(-c3cc(C)ccc3C)[nH]c3c2c(=O)[nH]c(=O)n3C)c1O,-6%
CSc1ccc(-c2ccc(=O)n3c2[C@@H]2C[C@@H](CN(S(=O)(=O)c4cccs4)C2)C3)cc1,8.9µM*
CCOc1ccc(CNC(=O)CCC(=O)N2CC3CCCN3c3ccccc32)cc1 (stereo not given),13µM*
Cc1[nH]c(=O)c(C#N)cc1C(=O)N1CCC2(CC1)C(=O)Nc1ccccc12,10%
CCc1nc(CC)n2ccn(Cc3ccccn3)c(=O)c12,-48%
CN(C)c1ccc(CN2C[C@H](O)C[C@H]2c2nc(C3CC3)no2)cc1,i
O=C1CCN(S(=O)(=O)c2ccccc2)CCCN(Cc2ccccc2)CCN1,8.9µM*
COCCNC(=O)[C@H]1C[C@H](Oc2ccccc2)CN1C(=O)Nc1ccc2c(c1)OCCO2,i
CC(=O)NCC(=O)N1CCC(N2C(=O)C(OCC3CC3)C23CCOCC3)CC1 (stereo not given),-13%
CCCCCN1C(C(=O)c2ccccc2)=C(OC(=O)CC)c2ccccc2S1(=O)=O,3.2µM*
CN(C)c1ccc(CN2CCC[C@H]2c2nc(-c3ccnc(N4CCC(C(N)=O)CC4)c3)no2)cc1,i
CC(C)C1CN(C(=O)CCn2ccc(=O)[nH]c2=O)CCC(=O)N1CC1CC1 (stereo not given),9%
Cn1ccc2c(C(=O)NCc3cccnc3)nc(-c3cccc(F)c3)cc21,-21%[44.1 µM]
CCC(=O)N1CCc2c(C(=O)NCc3cccc(F)c3)cccc21,i
COCCc1nncn1C1CCN(C(=O)c2cc(F)cc(F)c2)CC1,3%
O=C(NCc1cccs1)C1CN(c2cccc(Cl)c2)C(=O)N1 (stereo not given),i
Cc1ccc(Cl)cc1Nc1nn2c(=O)c3ccc(C(=O)NCc4cccs4)cc3nc2s1,i
Cc1cnc(CCNS(=O)(=O)c2cn(C)cn2)n1CC1CC1,15%
C=CCN(C)C(=O)C[C@@H]1c2nc(NC(=O)COC)sc2C[C@@H]2[C@](C)(CO)[C@H](O)CC[C@]21C,-8%
O=C(Cc1ccccc1)N1CCCC1c1nc(CCOCC2CC2)no1 (stereo not given),-5%
N#Cc1ccc(CN2CCN(c3ccc(Cl)nn3)C(=O)C2)cc1,-16%[44.1 µM]
